Measurements from PubChem BioAssay (NCI).
Compounds without any hit were thinned out: in the full panel of roughly 83,000, 20% have a hit.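 The endpoint reported here, percent growth, reads 100 for growth as untreated, 0 for no net growth and -100 for all cells dead.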 A number with no mark means an inactive call. Calls of active or inactive are those of the source.

What follows are compounds tested on HT29 colon (assay: NCI-60 one-dose screen, 48 h (100 = growth as untreated, 0 = no growth, -100 = all killed)). Details: 10 µM unless noted.
Protocol: Growth inhibition of the HT29 human tumor cell line is measured as a screen for anti-cancer activity. Cells are grown in 96 well plates and exposed to the test compound for 48 hours. Compounds are tested at a single concentration, which is 10^-5 M for most compounds. The reported endpoint is percent growth (GI% or GIPRCNT), where numbers from 0 - 100% represent growth inhibition, and numbers from -100% - 0 represent cell death. For example, a value of 40 represents 60% growth inhibition. A value of 0 means no net growth occurred over the course of the experiment. A value of -40 indicates 40% of cells at the beginning of the experiment died by the end of the experiment. A value of -100 means all cells are dead at the end of the experiment.
NCI-60 Human Tumor Cell Lines Screen was performed using the standard one-dose NCI protocol, which is described in more detail at https://dtp.cancer.gov/discovery_development/nci-60/default.htm.
Compounds with GIPRCNT values below 10 were considered active. Activity score was based on GIPRCNT using the following formula: […]
Score is 0 for GIPRCNT values of 100 or above, 50 for GIPRCNT values of 0, and 100 for GIPRCNT values of -100.

| SMILES | growth |
| --- | --- |
| Cc1ccc(S(=O)(=O)N2C/C(=C\c3cc(F)cc(F)c3)C(=O)/C(=C/c3cc(F)cc(F)c3)C2)cc1 | -48.7% (active) |
| NC1=NC(c2ccccc2OS(=O)(=O)c2ccc(Br)cc2)n2c(nc3ccccc32)N1 (stereo not given) | 92.1% |
| C=C[C@H]1C[C@@H]2C[C@@H]3[C@H]4C/C=C\C(=O)NCCCC5NC(=O)C(=C(O)/C=C/[C@@H]4CC(=O)[C@H]3[C@@H]2[C@H]1C)C5=O (stereo not given in full) | -76% (active) |
| O=C1c2[nH]cc(CN[C@@H]3CCCN3)c2C(=O)c2c1c(O)c1ccccc1c2O | -98.4% (active) |
| COc1cc(-c2nc3ccccc3o2)cc(CN2CCN(c3ccccc3)CC2)c1O | 93.8% |
| CS(=O)(=O)Nc1cccc(C(=O)NCc2ccc(N3CCOCC3)cc2)c1 | 95% |
| O=C(N/N=C(\CS(=O)(=O)c1ccccc1)c1cc2ccccc2oc1=O)c1ccccc1 | 108% |
| Cc1ccc(C)c2c1sc1nc3nc4sc5ccccc5n4c(=N)c3c(=O)n12 | 104% |
| Cc1ccc2nc(NC(=O)CSC(=S)N3CCN(Cc4ccccc4)CC3)sc2c1 | -62.7% (active) |
| O=c1c2cc(F)ccc2oc2c(NCCNCCO)nc3ccccc3c12 | 16.7% |
| C=C(C)COC(=O)c1ccccc1C(=O)OCC1(C)CO1 (stereo not given) | 107% |
| Cc1cccc2c(=O)c3c(sc12)c(NCCNCCO)nc1ccccc13 | -55.4% (active) |
| COc1cccc(OC(=O)c2ccccc2)c1OC(=O)c1ccccc1 | 85.3% |
| O=C1C=CC(=O)N1CCCCCCCCCCN1C(=O)C=CC1=O | 63.2% |
| CCCCCCCC/C=C\CCCCCCCCOc1cccc(CC(=O)NCC[N+](C)(C)C)c1 | 48.3% |
| COc1ccc(Nc2[nH]n(C3=Nc4ccccc4Sc4ccccc43)c(=O)c2C#N)cc1 | 68.7% |
| COc1cccc(-c2ccc3c(c2)C2CCN(Cc4ccccc4)C3C2)c1 (stereo not given) | 36.5% |
| COc1cc(C(=O)N(C(C)C)C2CCCCC2)cc(OC)c1OC | 99.2% |
| CC1SC(c2ccc(Cl)cc2)N(CCc2cccs2)C1=O (stereo not given) | -40.2% (active) |
| CC(=O)Nc1ccc(S(=O)(=O)N/N=C\c2ccc(Cl)c(Cl)c2)cc1 | 102% |

| SMILES | growth |
| --- | --- |
| NC(=O)c1nc2c([nH]c1=O)CCCC2 | 101% |
| O=[N+]([O-])c1ccc(O)c2ncccc12 | 81% |
| Nc1nc(N)c(C=Nc2ccc(Br)cc2)c(Nc2ccc(Br)cc2)n1 | 101% |
| COC(=O)C1C2CC3c4[nH]c5cc(OC)ccc5c4CCN3CC2CC(OC2CCCCO2)C1OC (stereo not given) | 94.4% |
| Oc1ccc2ccccc2c1C1NN=C(c2ccccc2)S1 (stereo not given) | 37.8% |
| O=c1oc2ccccc2cc1-c1csc(N/N=C/c2cc3ccccc3nc2Cl)n1 | 100% |
| CC1(C)N=C(N)N=C(N)N1c1cccc(/C=C/C=C/c2cccc([N+](=O)[O-])c2)c1 | 11.5% |
| CN1CCN(CCCn2c3c(sc4ncccc43)c(=O)n3nnc(-c4ccccc4)c23)CC1 | -46.2% (active) |
| O=[N+]([O-])c1cc2c(cc1Br)C1C(C3C2C(Cl)(Cl)C(Cl)=C(Cl)C3(Cl)Cl)C(Cl)(Cl)C(Cl)=C(Cl)C1(Cl)Cl (stereo not given) | 102% |
| Cn1cc(C(=O)NCCC(=N)N)cc1NC(=O)CN=C(N)N | 107% |
| CC[Si](CC)(CC)OC1[C@@H](O[Si](CC)(CC)CC)[C@@H](CNC(=O)NC)O[C@H]1n1cnc2c(NC(=O)Nc3ccccc3)ncnc21 (stereo not given in full) | 50.2% |
| Clc1nc(-c2ccccn2)nc2sc3c(c12)CCCCCC3 | 99.3% |
| COC(=O)[C@@H]1CCCN1C(=O)[C@@H]1CCCN1C(=O)[C@@H](Cc1c[nH]c2ccccc12)NC(=S)Nc1cc(C(F)(F)F)cc(C(F)(F)F)c1 | 51.1% |
| Nc1cc(Br)c(-c2nnc(CCC(=O)c3nc4ccccc4[nH]3)o2)c(Br)c1 | 84.1% |
| Cc1nn2c(-c3nc4ccc(Cl)cc4[nH]3)c(-c3ccc(F)cc3)nc2s1 | 94.4% |
| Cc1nn(-c2ccccc2)c2nc3nc4c(c(N)c3c(-c3ccc(Cl)cc3)c12)CCC4 | 55.2% |
| Oc1ccccc1/C=N/Nc1nc2ccccc2s1 | 105% |
| COc1ccc(-c2cc(=O)oc3c4c(ccc23)OCN(Cc2ccc(F)cc2)C4)cc1 | 42.4% |
| COc1cc(/C=N/NC(=O)c2cnn3c2NC(c2ccccc2)C3)ccc1OC1CCCC1 (stereo not given) | 11.8% |
| CCCCCCCC/C=C\CCCCCCCCOc1cccc(CC(=O)NCC[N+]2(C)CCOCC2)c1 | 53.5% |
